Measured values reported in the supplement of paper PMC6555819.

Assays:
Assay in all cases: PBM binding z-score (relative to random genomic background probes); higher = stronger binding; sequences stand for … in GC…GCGATTGACAGCGTAGAATGAAGG
[1] = tested on: FXR:RXRa (NR concentration 270 nM, RXRa partner concentration 90 nM)
Procedure, shortened: (§1)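 For binding z-scores, the reference was random background probes on custom Agilent 4×180K protein-binding microarrays. These arrays were incubated 1 h with ligand-free nuclear receptor dimers in PBS pH 7.4, 2% milk, 0.02% Triton X-100, 1 mM DTT, 0.2 mg/mL BSA and 0.4 mg/ml salmon testes DNA. Fluorescence was scanned after antibody detection of each partner (one per run) and regression-normalized.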

[2] = tested on: LXRa:RXRa (NR concentration 270 nM, RXRa partner concentration 90 nM)
Procedure, shortened: as §1

[3] = tested on: LXRa homodimer (NR concentration 270 nM)
Procedure, shortened: as §1

[4] = tested on: LXRb:RXRa (NR concentration 270 nM, RXRa partner concentration 90 nM)
Procedure, shortened: as §1

[5] = tested on: LXRb homodimer (NR concentration 270 nM)
Procedure, shortened: as §1

[6] = tested on: PPARa:RXRa (NR concentration 270 nM, RXRa partner concentration 90 nM)
Procedure, shortened: as §1

[7] = tested on: PPARg:RXRa (NR concentration 180 nM, RXRa partner concentration 90 nM)
Procedure, shortened: as §1

[8] = tested on: PPARg:RXRa 270nM:90nM, anti-RXR (NR concentration 270 nM, RXRa partner concentration 90 nM)
Procedure, shortened: as §1

[9] = tested on: PPARg:RXRa 30nM:10nM, anti-RXR (NR concentration 30 nM, RXRa partner concentration 10 nM)
Procedure, shortened: as §1

[10] = tested on: PPARg:RXRa 90nM:30nM, anti-RXR (NR concentration 90 nM, RXRa partner concentration 30 nM)
Procedure, shortened: as §1

| Sequence | PBM binding z-score [1] | PBM binding z-score [2] | PBM binding z-score [3] | PBM binding z-score [4] | PBM binding z-score [5] | PBM binding z-score [6] | PBM binding z-score [7] | PBM binding z-score [8] | PBM binding z-score [9] | PBM binding z-score [10] |
| --- | --- | --- | --- | --- | --- | --- | --- | --- | --- | --- |
| CCGACTGAGGCAAGGTTACCATAACGCACAGCCA | 0.169 | 0.738 | -0.295 | 0.593 | -0.805 | 0.985 | 0.898 | 0.236 | -0.466 | 0.134 |
| ACTGACAGGTGAGTGAAGGTAACTCAGCTGGACG | 0.406 | 0.0865 | -0.418 | -0.453 | -0.767 | 0.153 | 0.398 | 0.0745 | -0.305 | -0.0738 |
| GGAACGAGGGCAAGTTGATAGAAGAGTTTGATGG | 0.705 | 0.396 | -0.176 | 0.213 | -0.242 | 1.41 | 1.29 | 0.969 | 0.173 | 0.351 |
| TCGAGTAGATTACCAATGGGGCATTCAGCTTTCT | -0.309 | -0.307 | -0.306 | 0.0449 | -0.399 | -0.126 | -0.221 | -0.0351 | 0.935 | 0.435 |
| TCATATAGGTAAAAGGTGAAATTCGGTGTGGTAA | 2.42 | 1.99 | 0.471 | 2.11 | 0.332 | 5.49 | 8.93 | 8.13 | 8.19 | 8.89 |
| GTACCAAGGTGAATAGGTCGTGGATGAGTAGGCG | 1.25 | 1.07 | -0.132 | 0.395 | -0.586 | 2.47 | 1.85 | 2.35 | 0.297 | 1.3 |
| CCAGACAGGTGAGAAGGTAAATCAGCCTCGATTA | 0.109 | 0.108 | -0.129 | 0.141 | -0.154 | 0.484 | 0.39 | 0.456 | 0.0319 | 0.15 |
| CCTAGATGGTCAAGGTCACACACGCTATAGGTAC | 4.6 | 3.62 | 2.05 | 3.69 | 0.665 | 4.2 | 3.13 | 3.56 | 1.34 | 2.46 |
| TCTGCTAGGTCAATGATGGTCAGCTAATCTGCTA | 2.48 | 2.82 | -0.0629 | 1.38 | -0.0652 | 2.69 | 1.53 | 2.35 | 1.77 | 2.05 |
| ACTAGTTGGTCAGCTGAGGTCACATACAATTCGG | 2.13 | 2.95 | 2.7 | 3.37 | 0.543 | 3.41 | 1.77 | 1.98 | 0.658 | 1.17 |
| GCTATTAGTTGAAAGGGCAACCCAATGATTCTCG | 0.453 | 0.68 | 0.645 | 0.925 | -0.181 | 2.4 | 2.65 | 4.29 | 1.81 | 3.88 |
| ATATGAAGGTTACATCCGGGTCATTCAGGCTATG | 2.82 | 4.87 | 1.86 | 3.51 | 0.71 | 3.69 | 2.35 | 2.52 | 1 | 1.58 |
| TAGCCTAGGTCATGGGCCAGTATCCCACGCGAAC | 4.49 | 3.17 | 0.378 | 2.29 | -0.295 | 4.04 | 3.88 | 3.41 | 0.754 | 2.6 |
| CCTTACGGGTCACGAGGTTATGGCACGACGAGCG | 6.57 | 4.39 | 0.195 | 3.8 | 0.148 | 5.94 | 7.08 | 6.31 | 3.46 | 5.31 |
| CCAGACAGGTGAGAAGGTGACTCAGCCTCGATTA | 0.0148 | -0.0121 | -0.103 | 0.201 | -0.178 | 0.868 | 0.495 | 0.694 | -0.409 | 0.222 |
| ACTTACGGGTCAACGAGGTTAAAGCACGCGTATA | 7.3 | 5.07 | 0.882 | 4.97 | 0.527 | 6.09 | 6.14 | 5.57 | 2.44 | 4.29 |
| AGTCAAAGTTCAGGACGAAGTAACGTAAAGCACG | 3.85 | 3.49 | 0.943 | 1.68 | 0.274 | 3.3 | 4.78 | 4.86 | 1.78 | 3.86 |
| CGTCAAAGTTCAAGGTAACGGAACAGAAAGCAGC | 6.15 | 5.59 | 2.26 | 3.12 | 0.735 | 4.63 | 4.57 | 5.32 | 2.47 | 4.21 |
| ACTAGAAGGCCAAGTTTGGGTCACTCAAACAAAG | 0.681 | 0.517 | -0.0475 | 0.902 | -0.474 | 1.52 | 0.293 | 0.723 | -0.386 | 0.134 |
| CGTCAAAGTTCAAGGTAGCGTAACAGAAAGCAGC | 5.54 | 5.8 | 2.95 | 3.18 | 0.738 | 4.56 | 3.8 | 5.04 | 2.26 | 3.89 |
| TCTAGCAGGCCAGAGGGTCACTCAAGAGGTACGG | 0.812 | 1.03 | -0.601 | 0.926 | -1.51 | 2.39 | 1.43 | 2.72 | 2.09 | 2.57 |
| AGTCAAAGTTCAAGACGAGGTAACGTAAAGCACG | 6.21 | 5.72 | 2.72 | 3.19 | 0.519 | 4.72 | 6.2 | 6.17 | 3.81 | 5.35 |
| CCCTACGGGTCACTGACAGGTTATAGCATTTGGA | 5.12 | 4.24 | 0.501 | 3.53 | -0.128 | 5.1 | 3.55 | 3.77 | 0.787 | 2.43 |
